Here are results for 50 compounds from PubChem BioAssay AID1851 (National Center for Advancing Translational Sciences (NCATS), 2009).

Hit rate of the full screen: of about 16,000 compounds, about 5,800 (36%) were called active. Roughly 23% stayed inconclusive and do not appear here. The list shows a part of the results. Unmarked numbers belong to inactive results. The call rests on the fitted dose curve; in most records, active means well fitted curve in the direction sought with a large enough effect; inconclusive means small, poorly fitted or top-dose-only effect, or effect the other way; inactive means no such curve, though single readings can be large or run the other way. Peptide text beside a SMILES is read from it. * marks the point of attachment. PhAc = O=C(Cc1ccccc1)*; OBn = c1ccc(CO*)cc1
On the % scale 0 is the no-effect control and ±100 the full control effect.

Chain of Cytochrome P450 2C19 (Homo sapiens) (P33261 whole entry, looked up): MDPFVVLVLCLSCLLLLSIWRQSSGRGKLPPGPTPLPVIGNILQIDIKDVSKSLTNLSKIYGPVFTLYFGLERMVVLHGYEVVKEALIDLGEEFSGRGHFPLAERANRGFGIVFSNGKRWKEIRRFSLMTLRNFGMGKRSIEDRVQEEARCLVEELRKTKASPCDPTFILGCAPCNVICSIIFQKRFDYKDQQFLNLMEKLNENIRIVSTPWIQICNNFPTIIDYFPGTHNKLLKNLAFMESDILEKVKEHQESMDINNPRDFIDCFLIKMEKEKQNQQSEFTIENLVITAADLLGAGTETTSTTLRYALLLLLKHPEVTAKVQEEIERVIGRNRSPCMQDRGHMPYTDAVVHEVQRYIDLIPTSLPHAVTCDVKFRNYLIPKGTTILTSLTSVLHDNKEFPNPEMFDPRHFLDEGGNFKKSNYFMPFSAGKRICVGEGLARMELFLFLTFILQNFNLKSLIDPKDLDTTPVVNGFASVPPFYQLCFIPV

This test concerns the target Cytochrome P450 2C19 (Homo sapiens) (UniProt P33261). Description: Cytochrome panel assay with activity outcomes. The settings on record: recombinant CYP, pro-luciferin dealkylation, luminescence, p450-cyp2c19; series mostly up to 57.1 µM.
In the case of `CN(C)CCSCCO`, the activity, negative = inhibition is 28.5% [at 11.4 µM].

With `N=C1CCC[C@@H]1C(=S)SCCC(N)=O`, the activity, negative = inhibition was -14.4% [at 11.4 µM].

Consider `CN1CCN(c2nc(-c3cccnc3)nc3ccccc23)CC1`, for which the AC50 entry was “inactive”.

As to `CN(Cc1ccco1)c1cc(-c2ccccc2C(F)(F)F)ncn1`, the AC50 was 10 µM (active).

Take `COc1ccc(NC(=O)c2ccc3c(=O)n(Cc4ccco4)c(=S)[nH]c3c2)c(OC)c1`: the AC50 was 4.47 µM (active).

As for `O=C(CSc1nnc(-c2ccccc2)n1-c1ccccc1)c1cccs1`, the AC50 was 0.631 µM (active).

Regarding `CN1C(=O)c2ccccc2C(C(=O)O)C1c1cn(C)c2ccccc12` (stereo not given), the AC50 result was “inactive”.

As for `NC(=O)Cn1c(=O)n(Cc2ccco2)c(=O)c2c3c(sc21)CCCCC3`, the AC50 was 2.82 µM (active).

As for `COc1cc(OC)nc(NC(C)=O)n1`, the AC50 entry was “inactive”.

`Cc1nc(S(=O)(=O)NC2CCCCC2)c(C#N)c(C)c1Cl`: the AC50 is 2.82 µM (active).

As to `CCCCN(CCCC)CCCOC(=O)c1ccc(N)cc1`, the AC50 entry was “inactive”.

Turning to `CCCOc1ccc(C(=O)NNC(=S)NC(=O)c2cc(-c3ccccc3)nc3ccccc23)cc1`, the AC50 result was “inactive”.

Take `FC(F)(F)c1nnc2c(Sc3ccccc3)nc3ccc(Cl)cc3n12`: the AC50 is 1.41 µM (active).

For the compound `COc1ccc(C(=O)NN)cc1COc1ccc(Br)cc1`, the AC50 is 0.251 µM (active).

For `CCCCCn1c(=O)c(C(=O)c2ccccc2)nc2ccccc21`, the AC50 was 2 µM (active).

On to `O=C(CN1CCN(c2ccc(Cl)cc2)CC1)Nc1ccc(F)c(F)c1`, for which the AC50 is 7.94 µM (active).

With `O=C(NCc1ccco1)Nc1cccs1`, the AC50 was 11.2 µM (active).

`CN(C)c1ccc(-c2nc(Nc3ccncc3)c3ccccc3n2)cc1`: the AC50 was 10 µM (active).

For the compound `CC(C)NC(=O)N1CCCC2(CCN(C(=O)c3ccncc3)CC2)C1`, the AC50 result is “inactive”.

Turning to `CN1CCN(c2nc3c(c(=O)n(C)c(=O)n3C)n2C)CC1`, the activity, negative = inhibition was -9.69% [at 11.4 µM].

On to `CCOC(=O)C1=C(c2ccccc2)N=c2s/c(=C\c3ccco3)c(=O)n2C1c1cccs1` (stereo not given), for which the AC50 is 2.24 µM (active).

For the compound `CC(=O)N1c2c(cc(Br)cc2S(=O)(=O)NCC2COc3ccccc3O2)CC1C` (stereo not given), the AC50 was 3.16 µM (active).

For the compound `C[N+](C)(C)CCCCCC[N+](C)(C)C`, the AC50 entry is “inactive”.

Regarding `CCCNC(=O)CSc1nc(-c2cccs2)cc(C(F)(F)F)n1`, the AC50 is 0.562 µM (active).

As for `NC(N)=NC(N)=Nc1cccc(Cl)c1`, the AC50 result was “inactive”.

As to `CC(C)NC(=O)N1CC[C@@]2(CCCN(C(=O)c3csnn3)C2)C1`, the AC50 entry is “inactive”.

Consider `O=C1C(SCCO)=C(SCCO)C(=O)c2ccccc21`, for which the AC50 is 0.0794 µM (active).

As to `CC1=C(\C=C/C(C)=C/C=C\C(C)=C\C(=O)O)C(C)(C)CCC1`, the AC50 is 5.01 µM (active).

On to `COc1ccc2c(CC(=O)NCC3CCC(C(=O)O)CC3)cc(=O)oc2c1` (stereo not given), for which the AC50 entry was “inactive”.

For `CN(C)C(=O)c1ccc(-c2cncnc2NCCN2CCOCC2)cc1`, the AC50 result is “inactive”.

Turning to `Cc1ccc2nc(SCC(=O)NCc3cccs3)c(C#N)cc2c1`, the AC50 result is “inactive”.

For the compound `CCCc1nc2ccccc2c(C(=O)OCC(=O)Nc2cccc(S(=O)(=O)N3CCOCC3)c2)c1CC`, the AC50 is 3.55 µM (active).

Take `CCCCN1C(=O)CN(CCc2ccccc2)C(=O)C1c1ccc(OC)cc1` (stereo not given): the AC50 was 7.08 µM (active).

Turning to `COc1ccc(Nc2nc(N)nc(CSc3n[nH]c(-c4ccccc4)n3)n2)cc1`, the AC50 was 10 µM (active).

`O=C(NC(=S)Nc1cccc(Cl)c1N1CCCCC1)c1ccco1`: the AC50 is 6.31 µM (active).

In the case of `CN1CCC(=NNC(=O)CSCc2ccccc2)CC1`, the AC50 is 17.8 µM (active).

As for `COc1ccc(C2Nc3ccccc3C(=O)N2Cc2ccco2)cc1COc1ccc([N+](=O)[O-])cc1` (stereo not given), the AC50 was 2.51 µM (active).

As to `Cc1cc(C(=O)CSc2nnc(-c3ccccc3)o2)c(C)n1CC1COc2ccccc2O1` (stereo not given), the AC50 is 1.12 µM (active).

`CCOC(=S)SCC(=O)O`: the activity, negative = inhibition was 38.2% [at 11.4 µM].

`O=C(O)CCNc1ccccc1C(=O)O`: the activity, negative = inhibition was 16.3% [at 11.4 µM].

For `NC(=O)OCC(COC(N)=O)c1ccccc1`, the AC50 result was “inactive”.

Turning to `O=C(CNC(=O)Cc1ccccc1)NCC(=O)OCc1ccccc1` (PhAc-Gly-Gly-OBn), the AC50 entry is “inactive”.

On to `COc1ccccc1NC(=O)c1nc[nH]c1C(=O)Nc1ccccc1OC`, for which the AC50 entry is “inactive”.

Take `CC1(C)CC(=O)C2=C(C1)Oc1nc3ccccc3cc1C2C(C#N)C#N` (stereo not given): the AC50 result is “inactive”.

Consider `CCNc1ncc2nc(-c3cccs3)c(=O)n(CCc3ccccc3)c2n1`, for which the AC50 result is “inactive”.

For the compound `COc1ccc(C(=O)N/N=C/c2cccc3cccnc23)cc1`, the AC50 is 28.2 µM (active).

As to `CCOc1ccc(-c2nn(-c3ccccc3)cc2/C=C2\SC(N)=NC2=O)cc1C`, the AC50 was 11.2 µM (active).

`Cc1cnc(CNc2cc(-c3cccc(C#N)c3)ncn2)cn1`: the AC50 result is “inactive”.

Take `CC1CCN(C(NC(=O)c2ccco2)C(=O)c2ccccc2)CC1` (stereo not given): the AC50 was 2 µM (active).

With `CC(=C/c1ccccc1)/C=N/n1cnnc1`, the AC50 is 0.355 µM (active).

Usually AC50 stands for the concentration at which the activity in the assay is half-maximal.
